# Only some compounds are listed: those with a hit (about 3.1% of all), similar ones and a draw of the others.
# Rin1 Abl inh = inhibitors of human Rin1-Abl protein interaction; P00519+Q13671; hit rate 0.4% among 360,000; inhibition, % at 7.35 µM; TR-FRET Rin1/Abl binding, biochemical; in the data active = inhibition above about 5%, passing the limit was not always enough
# PAFAH1B3 FP inh = inhibitors of human PAFAH1B3; Q15102; inhibition, % at 3.39 µM; recombinant PAFAH1B3, FP-rhodamine probe, fluorescence polarization; hit rate 0.28% among 340,000;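 active = inhibition above the screen-wide average of all tested compounds plus 3 SD, cut at about 25% in these data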;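 also: 0% = enzyme with DMSO only and 100% = wells lacking PAFAH1B3 protein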
# Target sequence (Q15102 whole entry, looked up): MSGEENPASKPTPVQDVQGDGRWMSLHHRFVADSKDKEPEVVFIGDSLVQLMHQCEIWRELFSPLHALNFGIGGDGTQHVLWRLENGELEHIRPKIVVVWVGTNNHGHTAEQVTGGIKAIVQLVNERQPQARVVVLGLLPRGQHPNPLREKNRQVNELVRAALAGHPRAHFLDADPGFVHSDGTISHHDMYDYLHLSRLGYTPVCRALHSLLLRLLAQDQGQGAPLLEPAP
# E coli Lon inh = E. coli protease La inhibition; P0A9M0; purified E. coli Lon protease, fluorescence polarization; inhibition, % at 7.94 µM; hit rate 0.42% among 360,000; AID 602123; in the data active = inhibition above about 13%, passing the limit was not always enough;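 also: 0% = enzyme with probe and DMSO and 100% = no enzyme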
# PAFAH1B2 FP inh = PAFAH1B2 (human) inhibition | P68402 | recombinant PAFAH1B2, FP-rhodamine activity probe, fluorescence polarization | inhibition, % at 3.39 µM | hit rate 1.2% among 340,000;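 active = inhibition above the mean of all tested compounds plus 3 SD, cut at about 24% in these data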;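 also: 0% = enzyme with DMSO and 100% = wells lacking PAFAH1B2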
# Target sequence (P68402 whole entry, looked up): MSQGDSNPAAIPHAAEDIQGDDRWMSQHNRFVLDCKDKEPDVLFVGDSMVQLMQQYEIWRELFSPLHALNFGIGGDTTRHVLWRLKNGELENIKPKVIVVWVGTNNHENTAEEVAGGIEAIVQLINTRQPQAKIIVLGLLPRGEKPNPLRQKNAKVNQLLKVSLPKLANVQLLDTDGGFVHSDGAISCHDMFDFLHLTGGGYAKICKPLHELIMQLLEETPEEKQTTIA
# PAFAH2 inh = inhibitors of human PAFAH2; Q99487; AID 492956; hit rate 0.99% among 340,000; recombinant PAFAH2, FP-rhodamine activity probe, fluorescence polarization; inhibition, % at 3.39 µM;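 active = inhibition above the mean over all tested compounds plus 3 SD, cut at about 30% in these data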;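 also: inhibitors block probe labeling of enzyme so polarization drops; 0% = enzyme with DMSO and 100% = wells lacking PAFAH2 protein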
# pPAFAH inh = inhibitors of human plasma PAF acetylhydrolase (pPAFAH); Q13093; inhibition, % at 3.39 µM; AID 463082; recombinant pPAFAH, FP-rhodamine probe fluorescence polarization; hit rate 1.5% among 330,000;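 active = inhibition above the mean inhibition across the screen plus 3 SD, cut at about 25% in these data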;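 also: inhibitors block binding of the rhodamine activity-based probe so polarization drops; 0% = enzyme with DMSO and 100% = wells lacking pPAFAH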
# Active calls of the source: *; nt = no result shown.
SMILES,Rin1 Abl inh,PAFAH1B3 FP inh,E coli Lon inh,PAFAH1B2 FP inh,PAFAH2 inh,pPAFAH inh
CC(CCc1ccccn1)(CCc1ccccn1)C(=O)c1ccccc1,5.1,4.8,-13.5,1.8,-5.1,nt
N#Cc1c(Cl)cccc1Oc1ccc(S(=O)(=O)Nc2ccccc2)cc1,-1.6,nt,-6.1,nt,nt,25.5*
COc1ccc([C@@H]2[C@@H]3C(=O)N(C(C)(C)C)C(=O)[C@@H]3[C@]3(CC(C)C)C(=O)N(c4cccc(Br)c4)C(=O)N23)cc1,3.8,4.6,0.3,-0.9,8.0,-4.3
CC(Sc1nn(-c2ccc(F)cc2)c(=S)s1)C(=O)c1c(N)n(C)c(=O)n(C)c1=O (stereo unspecified),3.7,1.4,7.1,2.8,6.6,29.8*
CN(Cc1cnccn1)Cc1nc(Cc2ccccc2Cl)no1,0.0,-0.6,-2.5,3.4,-2.0,5.6
Cc1cc(C)cc(NC(=O)CSc2nc(=O)n3cc(C)ccc3n2)c1,1.5,2.1,5.3,4.0,8.6,24.9*
COc1ccc(COC(=O)CCc2cc(OC)c(OC)c(OC)c2)cc1F,3.9,-8.1,4.7,-0.2,4.5,nt
COc1cccc2c1nc(C)c1cc(C)oc12,-2.5,3.0,7.4,-2.2,-3.7,-4.1
CN1C=CC(C(C(N)=O)c2ccccc2)c2ccccc21 (stereo unspecified),0.7,nt,-10.8,nt,nt,nt
Cc1ccc(S(=O)(=O)NCCC(=O)NNC(=O)c2ccccc2O)cc1C,-0.3,1.9,-4.6,2.7,4.6,3.9
C=CCn1c(-c2cccn(Cc3cccc(Cl)c3)c2=O)n[nH]c1=S,1.7,-1.4,-2.5,1.4,-1.2,-1.1
C=CCOC(=O)C(=O)/C=C/c1ccc2c(c1)Cc1ccccc1-2,4.3,-0.2,-7.3,-0.4,-4.5,27.5*
CCCCCN(C(=O)CCC(=O)OCc1ccc(C(C)(C)C)cc1)c1c(N)n(CCCC)c(=O)[nH]c1=O,1.1,12.1,-6.2,6.0,-6.9,5.5
O=C(O)COc1ccc(Br)cc1C(c1c(C(=O)O)[nH]c2ccccc12)c1c(C(=O)O)[nH]c2ccccc12,0.6,6.8,-3.5,53.1*,20.1,7.0
COC(=O)c1cccc(NC(=O)c2nn(C(C)C)c(=O)c3ccccc23)c1,-2.8,2.0,-5.4,3.6,9.3,24.9*
NC1=C(Cl)C(=O)c2ccc(S(N)(=O)=O)cc2C1=O,-9.5,68.6*,-6.4,24.7*,48.3*,nt
O=C(O)c1cccc(O)c1O,4.7,3.9,1.5,-1.6,2.4,1.4
CCC(=O)NC(c1ccccc1OC)c1ccc2cccnc2c1O (stereo unspecified),13.9*,10.5,4.5,1.5,-0.2,8.4
O=C(CN1C(=O)C2CC=CCC2C1=O)Nc1nc2ccccc2s1 (stereo unspecified),4.9,7.1,3.1,0.1,2.3,0.2
Cc1c(Cc2ccccc2)sc(N)c1C(N)=O,nt,nt,nt,nt,nt,28.1*
COC(=O)CCC(=O)OC1(C)C(=O)C=C2C=C(C3CC3)N(CCCCO)C=C2C1=O (stereo unspecified),-5.5,8.6,-19.6,7.9,-1.7,10.7
COc1ccc(C)c2sc(NNC(=O)COc3ccccc3)nc12,nt,nt,nt,nt,nt,5.4
Cc1cc(/C=N/n2cnnc2)c(C)n1-c1ccc(OCc2ccc(Cl)cc2)cc1,-1.7,-0.6,-0.1,6.5,0.2,13.3
O=C1NC(Cc2ccccc2)c2nc3ccc(F)cc3c(=O)n2-c2cc3ccccc3cc21 (stereo unspecified),-1.8,nt,-11.3,nt,nt,nt
Cc1ccsc1/C=C/C1=Cc2c(sc(NC(=O)CSc3n[nH]c(N)n3)c2C#N)C(C)(C)C1,-2.0,-5.2,-14.9,-0.3,11.7,32.3*
CN(CC(=O)Nc1cccc(F)c1)C(=O)/C=C/c1ccc(S(=O)(=O)N2CCCCCC2)cc1,3.0,-2.9,-2.7,2.6,-13.2,nt
C[C@@H]1CN([C@H](C)CO)C(=O)c2cc(Br)cnc2O[C@H]1CN(C)C(=O)CC1CC1,0.4,nt,-1.9,nt,nt,nt
COc1cc(/C=N/N(C)S(=O)(=O)c2ccc(C)cc2)cc([N+](=O)[O-])c1O,0.5,3.3,6.8,36.0*,5.0,10.6
